Among the data in ChEMBL document CHEMBL1961873, “Compounds: GSK PKIS; Assays: Nanosyn kinase panel” (2012) are inhibition values, retold here.

Molecules are shown by their SMILES.

For orientation: inhibition means the change of the read-out against control, counted positive when it falls.

For assay [1], the target named is T1, Serine/threonine-protein kinase D2 (Homo sapiens) (UniProt Q9BZL6).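 Also: mean value of PRKD2 inhibition, from the GSK PKIS screening panel.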
T1 sequence (whole entry): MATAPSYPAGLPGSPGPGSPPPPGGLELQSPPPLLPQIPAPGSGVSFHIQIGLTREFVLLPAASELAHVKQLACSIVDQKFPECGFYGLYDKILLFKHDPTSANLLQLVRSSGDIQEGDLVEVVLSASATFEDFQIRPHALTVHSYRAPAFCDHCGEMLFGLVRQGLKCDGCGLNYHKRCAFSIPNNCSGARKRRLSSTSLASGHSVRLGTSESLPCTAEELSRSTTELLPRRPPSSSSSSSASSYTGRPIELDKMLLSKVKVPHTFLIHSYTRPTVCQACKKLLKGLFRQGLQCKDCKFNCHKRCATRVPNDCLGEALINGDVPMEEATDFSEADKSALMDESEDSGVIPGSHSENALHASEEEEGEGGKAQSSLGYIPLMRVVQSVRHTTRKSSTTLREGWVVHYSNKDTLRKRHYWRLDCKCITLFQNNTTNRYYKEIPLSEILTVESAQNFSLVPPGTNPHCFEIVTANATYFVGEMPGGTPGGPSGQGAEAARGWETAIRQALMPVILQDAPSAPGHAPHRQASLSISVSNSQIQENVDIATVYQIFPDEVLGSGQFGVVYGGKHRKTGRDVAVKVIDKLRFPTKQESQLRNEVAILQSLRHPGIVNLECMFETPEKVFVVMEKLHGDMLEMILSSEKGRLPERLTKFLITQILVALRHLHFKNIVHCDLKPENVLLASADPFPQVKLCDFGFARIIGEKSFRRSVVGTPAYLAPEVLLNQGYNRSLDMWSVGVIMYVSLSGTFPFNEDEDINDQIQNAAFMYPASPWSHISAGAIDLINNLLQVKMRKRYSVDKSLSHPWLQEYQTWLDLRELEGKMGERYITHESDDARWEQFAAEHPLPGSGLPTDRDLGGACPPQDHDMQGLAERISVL
Conditions: at 1 µM.

Assay [2] deals with T2, Serine/threonine-protein kinase D3 (Homo sapiens) (UniProt O94806).
T2 sequence (whole entry): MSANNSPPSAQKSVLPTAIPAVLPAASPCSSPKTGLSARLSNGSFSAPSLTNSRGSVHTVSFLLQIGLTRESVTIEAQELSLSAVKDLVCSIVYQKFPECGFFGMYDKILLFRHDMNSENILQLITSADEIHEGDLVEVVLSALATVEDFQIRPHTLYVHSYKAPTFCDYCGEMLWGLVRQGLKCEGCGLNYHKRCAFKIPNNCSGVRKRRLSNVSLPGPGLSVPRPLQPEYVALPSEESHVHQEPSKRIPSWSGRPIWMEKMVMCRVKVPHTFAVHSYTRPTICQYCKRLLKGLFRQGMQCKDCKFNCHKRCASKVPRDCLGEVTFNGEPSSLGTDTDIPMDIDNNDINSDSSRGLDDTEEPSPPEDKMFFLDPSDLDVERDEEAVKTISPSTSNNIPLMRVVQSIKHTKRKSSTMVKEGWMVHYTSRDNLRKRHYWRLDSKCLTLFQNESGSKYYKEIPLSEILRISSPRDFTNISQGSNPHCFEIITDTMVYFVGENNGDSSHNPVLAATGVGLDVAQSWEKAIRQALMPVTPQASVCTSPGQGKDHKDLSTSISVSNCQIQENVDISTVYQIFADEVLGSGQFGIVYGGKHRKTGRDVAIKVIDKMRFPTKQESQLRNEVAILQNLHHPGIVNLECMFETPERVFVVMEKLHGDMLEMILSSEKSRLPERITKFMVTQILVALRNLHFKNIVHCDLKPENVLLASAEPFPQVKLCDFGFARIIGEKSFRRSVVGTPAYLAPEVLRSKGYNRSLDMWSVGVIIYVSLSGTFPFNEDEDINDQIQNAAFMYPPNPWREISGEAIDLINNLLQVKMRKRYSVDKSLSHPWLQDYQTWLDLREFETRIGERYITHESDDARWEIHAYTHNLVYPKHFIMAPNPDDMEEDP
The conditions noted are these: at 0.1 µM.

In assay [3] the target is T2, Serine/threonine-protein kinase D3 (Homo sapiens). The conditions noted are these: at 1 µM.
For assay [4], the target named is T3, cGMP-dependent protein kinase 1 (Homo sapiens) (UniProt Q13976).
T3 sequence (whole entry): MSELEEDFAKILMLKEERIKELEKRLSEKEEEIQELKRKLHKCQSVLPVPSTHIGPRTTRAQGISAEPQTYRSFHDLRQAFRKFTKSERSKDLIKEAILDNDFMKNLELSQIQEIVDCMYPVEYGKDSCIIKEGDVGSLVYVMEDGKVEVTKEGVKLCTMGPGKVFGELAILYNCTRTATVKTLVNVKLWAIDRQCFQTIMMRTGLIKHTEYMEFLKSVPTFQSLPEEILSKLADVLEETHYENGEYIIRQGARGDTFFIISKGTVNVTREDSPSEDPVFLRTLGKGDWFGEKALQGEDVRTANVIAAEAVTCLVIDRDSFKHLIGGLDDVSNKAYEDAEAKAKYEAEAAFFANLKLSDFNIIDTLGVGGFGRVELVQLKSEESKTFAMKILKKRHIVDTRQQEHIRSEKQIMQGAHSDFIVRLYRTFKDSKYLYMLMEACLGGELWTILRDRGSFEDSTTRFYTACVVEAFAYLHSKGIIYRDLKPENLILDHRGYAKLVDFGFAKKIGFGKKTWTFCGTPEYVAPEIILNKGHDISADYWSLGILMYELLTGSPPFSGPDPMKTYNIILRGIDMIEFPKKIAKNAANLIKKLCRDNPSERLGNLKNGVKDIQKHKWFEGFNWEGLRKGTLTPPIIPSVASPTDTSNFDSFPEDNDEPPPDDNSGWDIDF
The conditions noted are these: at 0.1 µM.

The target in assay [5] is T3, cGMP-dependent protein kinase 1 (Homo sapiens). Conditions: at 1 µM.
Assay [6] concerns the target T4, cGMP-dependent protein kinase 2 (Homo sapiens) (UniProt Q13237).
T4 sequence (whole entry): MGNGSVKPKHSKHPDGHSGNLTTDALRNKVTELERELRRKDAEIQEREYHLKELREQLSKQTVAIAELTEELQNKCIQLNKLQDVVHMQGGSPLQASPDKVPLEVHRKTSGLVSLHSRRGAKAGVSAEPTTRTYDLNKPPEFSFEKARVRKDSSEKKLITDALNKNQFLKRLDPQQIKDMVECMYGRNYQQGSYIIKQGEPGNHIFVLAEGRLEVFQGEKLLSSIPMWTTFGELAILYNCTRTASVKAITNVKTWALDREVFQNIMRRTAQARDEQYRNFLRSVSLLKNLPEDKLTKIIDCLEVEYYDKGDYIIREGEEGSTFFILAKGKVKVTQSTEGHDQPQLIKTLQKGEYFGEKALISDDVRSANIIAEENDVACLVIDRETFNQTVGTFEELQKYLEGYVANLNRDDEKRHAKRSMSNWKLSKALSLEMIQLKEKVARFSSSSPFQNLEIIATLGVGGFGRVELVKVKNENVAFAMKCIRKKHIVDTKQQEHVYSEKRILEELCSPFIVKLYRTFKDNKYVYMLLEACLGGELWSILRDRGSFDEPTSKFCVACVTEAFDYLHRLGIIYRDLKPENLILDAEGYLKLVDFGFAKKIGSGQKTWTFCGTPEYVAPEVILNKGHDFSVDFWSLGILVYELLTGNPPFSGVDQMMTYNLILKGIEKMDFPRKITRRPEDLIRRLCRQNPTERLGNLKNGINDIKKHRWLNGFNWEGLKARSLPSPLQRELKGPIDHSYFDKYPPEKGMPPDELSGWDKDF
The conditions noted are these: at 0.1 µM.

Assay [7] concerns the target T4, cGMP-dependent protein kinase 2 (Homo sapiens). The conditions noted are these: at 1 µM.
Assay [8] deals with T5, cAMP-dependent protein kinase catalytic subunit PRKX (Homo sapiens) (UniProt P51817).
T5 sequence (whole entry): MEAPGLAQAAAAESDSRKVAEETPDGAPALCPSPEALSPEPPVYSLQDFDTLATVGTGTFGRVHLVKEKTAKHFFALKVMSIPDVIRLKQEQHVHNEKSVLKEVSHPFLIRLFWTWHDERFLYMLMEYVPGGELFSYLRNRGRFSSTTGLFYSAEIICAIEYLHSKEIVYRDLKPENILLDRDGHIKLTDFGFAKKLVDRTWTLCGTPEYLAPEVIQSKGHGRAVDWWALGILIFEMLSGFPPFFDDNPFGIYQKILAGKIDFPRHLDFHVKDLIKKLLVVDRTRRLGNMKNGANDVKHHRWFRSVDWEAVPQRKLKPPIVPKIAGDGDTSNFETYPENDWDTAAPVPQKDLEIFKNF
Conditions: at 0.1 µM.

In assay [9] the target is T5, cAMP-dependent protein kinase catalytic subunit PRKX (Homo sapiens). Conditions: at 1 µM.
Assay [10] concerns the target Rho-associated protein kinase 1 (Homo sapiens) (UniProt Q13464). The conditions noted are these: at 0.1 µM.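 Also: values are mean percent inhibition of ROCK1.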

Chain of Rho-associated protein kinase 1 (Homo sapiens) (Q13464 2-1354 limits assumed): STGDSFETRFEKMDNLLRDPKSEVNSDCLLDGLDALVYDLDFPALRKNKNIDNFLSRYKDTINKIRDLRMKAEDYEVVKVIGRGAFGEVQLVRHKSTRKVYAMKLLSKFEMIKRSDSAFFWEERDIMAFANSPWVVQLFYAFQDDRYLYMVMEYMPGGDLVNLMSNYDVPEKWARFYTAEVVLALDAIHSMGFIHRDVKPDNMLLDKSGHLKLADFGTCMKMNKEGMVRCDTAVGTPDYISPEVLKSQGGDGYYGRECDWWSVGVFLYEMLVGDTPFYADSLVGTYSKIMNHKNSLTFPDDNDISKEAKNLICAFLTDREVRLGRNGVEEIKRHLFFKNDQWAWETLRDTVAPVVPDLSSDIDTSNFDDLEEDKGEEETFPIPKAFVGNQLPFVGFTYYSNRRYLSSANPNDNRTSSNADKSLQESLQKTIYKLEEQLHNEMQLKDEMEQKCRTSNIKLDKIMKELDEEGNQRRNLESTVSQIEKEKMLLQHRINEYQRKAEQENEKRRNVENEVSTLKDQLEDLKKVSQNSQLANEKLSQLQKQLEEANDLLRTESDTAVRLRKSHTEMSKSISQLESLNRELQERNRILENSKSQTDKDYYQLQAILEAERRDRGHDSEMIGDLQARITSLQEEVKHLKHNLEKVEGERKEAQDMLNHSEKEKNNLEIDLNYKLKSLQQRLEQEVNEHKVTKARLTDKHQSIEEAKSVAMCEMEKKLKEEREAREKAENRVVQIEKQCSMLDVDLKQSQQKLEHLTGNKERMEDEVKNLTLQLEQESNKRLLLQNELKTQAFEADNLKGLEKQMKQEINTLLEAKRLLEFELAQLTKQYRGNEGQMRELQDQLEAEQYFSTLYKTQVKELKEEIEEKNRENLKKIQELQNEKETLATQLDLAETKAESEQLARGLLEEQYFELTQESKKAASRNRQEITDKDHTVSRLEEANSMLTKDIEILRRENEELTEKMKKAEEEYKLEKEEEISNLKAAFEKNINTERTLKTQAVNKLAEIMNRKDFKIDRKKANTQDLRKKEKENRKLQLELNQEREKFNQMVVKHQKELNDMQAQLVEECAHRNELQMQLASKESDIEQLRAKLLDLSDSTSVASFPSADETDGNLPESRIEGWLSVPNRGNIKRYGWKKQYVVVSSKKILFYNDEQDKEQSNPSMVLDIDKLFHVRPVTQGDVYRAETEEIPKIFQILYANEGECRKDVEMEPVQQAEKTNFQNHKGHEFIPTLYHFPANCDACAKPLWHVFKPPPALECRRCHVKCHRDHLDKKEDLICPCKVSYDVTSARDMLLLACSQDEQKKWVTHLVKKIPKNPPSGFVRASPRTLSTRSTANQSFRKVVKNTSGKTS

`N#Cc1cccc(Nc2nccc(-c3cnn4ncccc34)n2)c1`: the inhibition in assay [1] stood at 46.8%; in assay [2] it was 10.5%; in assay [3], 54.9%; in [4], 10.8%; in [5] it was 50.2%; in assay [6] it was 4.14%. Also, the inhibition in assay [7] was determined as 25.9%; in [8], 1.47%; in assay [9], 2.66%; in [10] it was 1.39%.

Regarding `COc1cccc(-n2ncc3c(N/N=C/c4ccc(C)cc4)ncnc32)c1`, the inhibition in [1] came out at 8.29%; in assay [2] it was 5.18%; in assay [3] it was 9.61%; in assay [4], 3.66%; in assay [5], 7.27%; in assay [6] it was 3.43%. For the same compound, the inhibition in assay [7] is 5.99%; in [8], 2.31%; in assay [9] it was 4.53%; in assay [10], 3.27%.

With `Cc1ccc(C(=O)NC2CC2)cc1-c1ccc2[nH]ncc2c1`, the inhibition in assay [1] is 0.22%; in assay [2] it was -3.35%; in assay [3], -2.14%; in assay [4], -1.78%; in assay [5], 1.62%; in assay [6] it was -1.53%. The inhibition was -0.47% in assay [7], -1.3% in [8], -0.54% in assay [9] and -0.64% in assay [10].

Take `Cc1ccc(NC(=O)CC2CC2)cc1-c1ccc(C(=O)NCC2CC2)cc1`: the inhibition in [1] came to 3.78%; in [2], 3.15%; in assay [3], 3.66%; in assay [4] it was 2.45%; in assay [5], 1.88%; in [6] it was 1.38%. The inhibition in assay [7] turned out to be 2.64%; in assay [8] it was 1.92%; in assay [9], 2.19%; in assay [10] it was 1%.

Regarding `CN1CCN(C(=O)c2ccc(NC(=O)Nc3ccc(N(C)c4ccnc(Nc5ccc(CS(C)(=O)=O)cc5)n4)cc3)cc2)CC1`, the inhibition is 3.43% in assay [1]; 1.06% in [2]; 3.69% in [3]; 1.76% in assay [4]; 3.23% in [5]; 1.26% in [6]. Moreover, the inhibition was found to be 1.71% in assay [7], 1.71% in [8], 0.77% in assay [9] and 2.82% in [10].

For `COc1cc2ncnc(Nc3ccc(C)c(O)c3)c2cc1OC`, the inhibition was 10.5% in assay [1]; 5.98% in assay [2]; 8.58% in [3]; 3.2% in assay [4]; 3.61% in [5]; 2.18% in assay [6]. Further, the inhibition in assay [7] is 3.65%; in assay [8], 2.05%; in [9] it was 2.06%; in [10], 0.48%.

Consider `COc1cc(/C=N/Nc2ncnc3c2cnn3C(C)C)ccc1O`, for which the inhibition was determined as 1.41% in [1]; 1.37% in assay [2]; 1.6% in [3]; 3.26% in assay [4]; 3.14% in assay [5]; 0.71% in assay [6]. Moreover, the inhibition is 2.16% in assay [7], 0.57% in assay [8], 0.81% in [9] and 0.31% in [10].

As to `Oc1cccc(-c2nc(-c3ccccc3)[nH]c2-c2ccncc2)c1`, the inhibition was 7.13% in assay [1]; 2.71% in [2]; 4.25% in assay [3]; 2.56% in assay [4]; 5.69% in [5]; 1.58% in [6]. In addition, the inhibition came to 6.36% in [7], 2.36% in [8], 2.93% in [9] and 0.52% in [10].
